Source: PubChem
In the library only some 7.7% were active in any assay of this set; here they are far more common.
Sm TGR inh: inhibitors of Schistosoma mansoni thioredoxin glutathione reductase; AID 485364; purified TGR, DTNB reduction, TNB absorbance 405 nm; Q962Y6; Potency, µM (series often up to 114 µM), without a hit: at the top dose activity change, negative = inhibition, actives largely listed as inhibitors; 360,000 compounds, 3% hits; further: potency means the concentration at half of the fitted maximal effect; nearly all actives have a fitted effect of over 60% in size
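Kinetic colorimetric format: TGR-catalysed, NADPH-driven DTNB reduction monitored via TNB absorbance. Enzyme dispensed at 20 nM; compound exposure 15 min at room temperature before reaction start.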
HCMV inh: blocks human cytomegalovirus replication; 410,000 compounds, 4.5% hits; activity change, negative = inhibition, % at 57.5 µM; HFF cells, HCMV-luciferase reporter, 72 h; stronger effect = lower value; in the data active means activity change below about -60%; inconclusive means no clear call, values can overlap the other calls; inactive means above about -39%
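Two compound doses tested in HFFs infected with HCMV-luciferase, MOI 1 PFU/cell, 72 h at 37C. Lysate luminescence read with OneGlo; data normalized against buffer-only and 10uM Salinomycin inhibitor controls.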
Giardia FBPA inh: Giardia lamblia aldolase inhibition. A8B2U2. purified Giardia FBPA. Potency, µM (top dose mostly 59.6 µM), inactives show at the highest dose activity, negative = inhibition, hits mostly inhibitors. 290,000 compounds, 0.71% hits. AID 2451; further: potency means the concentration at half of the fitted maximal effect; nearly all actives have a fitted effect of over 55% in size
Target sequence (A8B2U2 whole entry, looked up): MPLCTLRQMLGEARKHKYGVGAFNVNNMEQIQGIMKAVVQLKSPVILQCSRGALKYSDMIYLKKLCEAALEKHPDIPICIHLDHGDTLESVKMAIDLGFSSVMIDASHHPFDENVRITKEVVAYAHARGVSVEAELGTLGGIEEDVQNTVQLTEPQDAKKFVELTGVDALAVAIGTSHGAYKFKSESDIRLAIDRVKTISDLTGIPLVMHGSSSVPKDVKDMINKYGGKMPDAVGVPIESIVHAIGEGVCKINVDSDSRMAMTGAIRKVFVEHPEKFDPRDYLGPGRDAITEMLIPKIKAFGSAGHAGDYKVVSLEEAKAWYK
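40 nM FBPA preincubated 10 min at RT with compound (up to 57.5 uM final), then substrate plus GAPDH/TPI/NAD/arsenate coupling and diaphorase/resazurin added. Fluorescence read after 20 min at RT, 525/598 nm.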
Tb PYK inh: inhibitors of Trypanosoma brucei pyruvate kinase. Potency, µM (doses to about 76.8 µM), for the others: at the top dose activity, negative = inhibition, most hits filed as inhibitors. Q57TT1. TbPYK enzyme, Kinase-Glo Plus ATP luminescence, 45 min. 410,000 compounds, 0.12% hits; further: potency means the concentration at half of the fitted maximal effect; nearly all actives have a fitted effect of over 50% in size
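Assay buffer: 50 mM TEA pH 7.2, 100 mM KCl, 10 mM MgCl2, 0.05% BSA, 0.01% Tween-20. Pyruvate kinase from T. brucei plus substrate met compound, then ADP (130 uM final). Luminescence was read post 45 min RT.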
RE007 growth inh: less growth of the S. pombe RE007 Vpr strain; S. pombe RE007 Vpr strain, BacTiter-Glo ATP luminescence, 24 h; Potency, µM (doses to about 92.2 µM), for the others: at the highest dose activity change, negative = less growth, most hits filed as inhibitors; 360,000 compounds, 0.21% hits; active means well fitted falling curve with a large enough effect; inconclusive means small, poorly fitted or top-dose-only effect; inactive means no such curve, though single readings can be large or run the other way; further: potency means the concentration at half of the fitted maximal effect; nearly all actives have a fitted effect of over 50% in size
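Fission yeast strain RE007, carrying one chromosomally integrated HIV-1 vpr copy, was seeded at OD 0.01 in PMG+AL medium with 23 nL pinned compound. After 24 h at 30 °C and 99% humidity, viability was read by BacTiter-Glo luminescence.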
FMDV antiviral: antivirals against foot and mouth disease virus. AID 1159524. Potency, µM (highest dose often 57.9 µM), for inactives: top-dose activity change, negative = inhibition, hits mostly inhibitors. FMDV antiviral cell-based qHTS. 410,000 compounds, 1.2% hits; calls by dose curve; tested in HEK293T cells; further: read-out not given here; potency means the concentration at half of the fitted maximal effect; nearly all actives have a fitted effect of over 45% in size
* hit, by the source's call; ? = inconclusive; . = no result shown; ! = not active in a repeat. Unless noted, the call rests on the fitted dose curve; in most records, active means well fitted curve in the direction sought with a large enough effect; inconclusive means small, poorly fitted or top-dose-only effect, or another doubt; inactive means no such curve, though single readings can be large; an effect the other way counts as inactive or inconclusive. On the % scale 0 is the no-effect control and ±100 the full control effect.

SMILES	Sm TGR inh	HCMV inh	Giardia FBPA inh	Tb PYK inh	RE007 growth inh	FMDV antiviral
COc1ccc(-c2nnc3n2N=C(c2c(OC)cccc2OC)CS3)cc1	.	.	-4%	.	.	.
Cc1ccc(-c2nnc(SCC(=O)N/N=C/c3ccccc3C(=O)O)n2-c2ccccc2)cc1	7%	15	19%	.	.	.
COc1ccc(OC)c(NC(=O)CSC2=Nc3ccccc3C3=NC(CCC(=O)NCCc4ccccc4)C(=O)N23)c1 (stereo not given)	2%	-4	.	1%	.	?
Cc1cc(Nc2cccc(Cl)c2)nc2ccc(NC(=O)Cc3c(F)cccc3Cl)cc12	-1%	-40	.	0%	.	-3%
CCOc1ccccc1N1CCN(Cc2cccc(OC)c2O)CC1	-11%	-14	-22%	6%	-4%	?
O=C1CCCC(=O)C1CS(=O)(=O)c1ccccc1	2.2µM*	20	?	?	20%	-7%
CCc1ccc(C(=O)NNc2cc(Cl)ccc2Cl)cc1	18%	-68*	0%	-25%	1%	-25%
Fc1cccc(Oc2ccc3c(-c4ccccc4F)noc3n2)c1	.	-25	.	.	.	.
COc1ccc(-c2noc(CCC(=O)NCCc3ccccc3)n2)cc1	6%	17	-6%	0%	1%	4%
O=C(NC(C(=O)N/N=C/c1cc([N+](=O)[O-])ccc1O)c1n[nH]c(=O)c2ccccc12)c1ccccc1 (stereo not given)	-9%	-89*	-9%	5%	-5%	-2%
O=S(=O)(NCc1cccs1)c1ccc(Br)cc1	5%	?	0%	1%	6%	95%
O=C(Nc1ccc(CN2CCOCC2)cc1)c1ccc(-c2cc(Cl)ccc2Cl)o1	33%	?	-4%	4%	1%	28µM*
CCCCn1c(N)c(N(CCOC)C(=O)c2ccc(-n3c(C)ccc3C)cc2)c(=O)[nH]c1=O	40µM*	?	.	-5%	1%	3%
C[C@H]1CN(S(=O)(=O)C(C)(C)C)[C@H](CCO)/C1=C\CCO	.	22	.	.	.	.
COc1cnc(-c2ccccn2)nc1Sc1c(Cl)cccc1Cl	-26%	-73*	1%	-2%	4%	-18%
Cc1ccc(NC(=O)CCCSc2ccccc2)cc1S(=O)(=O)N1CCOCC1	7%	-6	1%	-15%	-2%	28µM*
OCCN1CCN(Cc2cc(Br)cc(Br)c2O)CC1	-27%	-18	-21%	-18%	17%	-18%
O=C(Nc1ccccc1F)c1oc2ccccc2c1NC(=O)c1c(F)cccc1F	9%	-38	.	-2%	.	20%
CCOC(=O)C1(C(=O)OCC)N=C(c2ccccc2)C=C1c1ccccc1	.	-33	.	.	.	.
COc1cc(C(=O)Nc2nc(-c3ccc(Cl)cc3)c(C)s2)ccc1OCC(=O)Nc1ccc(F)cc1	-11%	-30	1%	-6%	30%	28µM*
Nc1ccc2oc(Cc3ccc(Cl)cc3)nc2c1	14µM*	-2	.	?	.	-22%
COC(=O)c1ccc(NC(=O)C(=O)NCCc2sc(-c3cccc(F)c3)nc2C)cc1	1%	8	.	-4%	.	-2%
Cc1cccc(N2C(=O)/C(=C/c3cccnc3)SC2=S)c1	-1%	16	3%	1%	-7%	-16%
CCCN1C=CC(=C2C(=O)c3ccccc3C2=O)C=C1	3%	-98*	-6%	?	?	1µM*
CCC1(CC)NC(=O)N(CC(=O)Nc2sc3c(c2C(N)=O)CCC3)C1=O	45µM*	-13	-5%	-1%	-16%	62%
SMILES	Sm TGR inh	HCMV inh	Giardia FBPA inh	Tb PYK inh	RE007 growth inh	FMDV antiviral
COc1ccccc1C(=O)Nc1nnc(S(=O)(=O)N2CCCCC2)s1	-7%	-73*!	-6%	-3%	-7%	11%
Cc1nc(NC2CCCCC2)c2nc(-c3ccccc3)n(CCN(C)C)c2n1	.	.	1%	.	.	.
CCC(C)(C)c1ccc(Oc2cccc(C(=O)O)c2)cc1	4%	88	?	-6%	5%	38%
COc1cc2c(-c3ccc(C)cc3)nc3c(c(C)nn3-c3ccccc3)c2cc1OC	0%	18	.	0%	.	-18%
O=c1cc(CCl)nc2sc3ccccc3n12	40µM*	?	3%	6%	-18%	-5%
COc1ccc(N(C)S(=O)(=O)c2cccc(C(=O)OCC(=O)c3c(N)n(C)c(=O)n(C)c3=O)c2)cc1	.	?	.	3%	-9%	22µM*
CC(C)CCC(=O)OC1CCC2C3CCC4=CC(=O)CC[C@]4(C)C3CC[C@]12C (stereo not given in full)	.	.	.	4%	.	.
CC(C)OCCCN1C(=O)c2[nH]nc(-c3ccccc3O)c2C1c1ccc(OCc2ccccc2)cc1 (stereo not given)	-6%	-98*	.	-9%	.	-5%
O=[N+]([O-])c1ccc(Sc2ncccn2)c([N+](=O)[O-])c1	10µM*	-97*	-10%	4%	?	14µM*
CC1CCN(C(=O)c2[nH]cnc2C(=O)Nc2ccon2)CC1	40µM*	2	.	-2%	2%	5%
O=C(C1=C[C@@H](C2CC2)C[C@@H](OCCCCO)O1)N1CCOCC1	56µM*	7	0%	2%	2%	-9%
O=C(C1=C(O)C(=O)N(Cc2ccco2)C1c1cccnc1)c1cc2ccccc2o1 (stereo not given)	25µM*	0	11%	-17%	3%	-24%
Cc1nc(NC(=O)/C=C/c2ccc(Cl)cc2Cl)sc1C(=O)N(C)C	4%	-61*	1%	-6%	3%	-4%
O=c1c2ccccc2sc2nc(C3CCCCC3)n(Cc3ccco3)c(=O)c12	10µM*	-28	-12%	-4%	2%	1%
O=S(=O)(Nc1cc2nc3ccccc3nc2n1Cc1ccccc1)c1ccc(Cl)cc1	-17%	-91*	?	-1%	4%	12%
Cc1ccc(-c2nnc(SCC(=O)N/N=C/c3ccc(C)s3)n2-c2ccc(C)cc2)cc1	2%	-63*	9%	-7%	9%	-6%
CC(=O)Nc1nc2n(n1)C(c1ccc(F)cc1)C=C(c1ccccc1)N2 (stereo not given)	3.2µM*	-21	-18%	-5%	-5%	-18%
Cc1csc(NC(=O)c2ccc(Cn3nc(C)c(Br)c3C)o2)n1	-16%	-16	-4%	3%	11%	22µM*
CC1CCC2=C1C[C@H](C(C)(C)O)CC[C@@H]2C (stereo not given in full)	.	.	-17%	.	.	-7%
COc1ccccc1N(O)C1CC(=O)N(c2ccc(F)cc2)C1=O (stereo not given)	3.5µM*	23	-14%	-18%	-6%	46%
Cc1ccc(NC(=O)c2ccc(=O)n(Cc3ccccc3C)c2)c(C)c1	-4%	-38	.	0%	.	8%
CC(=O)c1ccc(S(=O)(=O)NCC(=O)N2CCN(C/C=C/c3ccccc3)CC2)cc1	7.9µM*	-11	.	4%	21%	?
